Consider five molecules from PubChem BioAssay (EPA / NIEHS).

Records with an inconclusive call do not appear. Calls of active or inactive are those of the source. The calls were made as follows, unless noted: active = hit-call score of the fitted dose curve at least 0.9, where 1 is the maximum; inactive = score below 0.9.

Read-out in assay [1]: E-selectin (Homo sapiens) (UniProt P16581)
As to the kind of experiment: BSK_3C_Eselectin: BioMAP Diversity Plus: 3C Assay for Eselectin Biomarker Activity (AID 2283015).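 Also: cell surface E-selectin protein quantified by ELISA 24 h after dosing.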 As to conditions: primary human endothelial cells (HUVEC); actives raise or lower the signal. The gist of the method: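 Primary human umbilical vein endothelial cells (3C system) were dosed with chemical and cell-surface E-selectin measured by ELISA 24 h later. Bidirectional curve fitting used DMSO as negative control and baseline.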

Read-out in assay [2]: Interleukin-1 alpha (IL1a), IL1A (gene 3552)
The assay can be described thus: BSK_BE3C_IL1a: BioMAP Diversity Plus: BE3C Assay for Interleukin-1 alpha (IL1a) Biomarker Activity (AID 2283016). As to conditions: primary human bronchial epithelial cells; actives raise or lower the signal. The gist of the method: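 Signal from IL-1a ELISA, taken 24 h after chemical dosing of human bronchial epithelial cells, is compared with DMSO as baseline using bidirectional curve fitting.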

Read-out in assay [3]: Monocyte Chemoattractant Protein-1 (MCP1), CCL2 (gene 6347)
As to the kind of experiment: BSK_3C_MCP1: BioMAP Diversity Plus: 3C Assay for Monocyte Chemoattractant Protein-1 (MCP1) Biomarker Activity (AID 2283017). As to conditions: primary human endothelial cells (HUVEC); actives raise or lower the signal. The gist of the method: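 Primary human umbilical vein endothelial cells (3C system) were exposed to test chemical for 24 h, after which MCP-1 was quantified by ELISA. Activity was fitted bidirectionally against DMSO as negative control and baseline.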

Read-out in assay [4]: Monocyte Chemoattractant Protein-1 (MCP1), CCL2 (gene 6347)
The assay can be described thus: BSK_4H_MCP1: BioMAP Diversity Plus: 4H Assay for Monocyte Chemoattractant Protein-1 (MCP1) Biomarker Activity (AID 2283018). To be noted: primary human endothelial cells (HUVEC); actives raise or lower the signal. The gist of the method: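 Endothelial cells from umbilical vein were treated with test chemical, then after 24 h MCP-1 levels were quantified by ELISA; endpoint values came from bidirectional fitting with DMSO as baseline of activity.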

Read-out in assay [5]: Human Leukocyte Antigen - DR isotype (HLADR), HLA-DRA (gene 3122)
As to the kind of experiment: BSK_3C_HLADR: BioMAP Diversity Plus: 3C Assay for Human Leukocyte Antigen - DR isotype (HLADR) Biomarker Activity (AID 2283019).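 As to outcome: ELISA of cell-surface HLA-DR on HUVEC 24 h after dosing.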 As to conditions: primary human endothelial cells (HUVEC); actives raise or lower the signal. The gist of the method:
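Primary human umbilical vein endothelial cells (3C system) were dosed with compound and cell-surface HLA-DR was quantified by ELISA at 24 h. Activity was fitted bidirectionally against DMSO as negative control and baseline.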

Read-out in assay [6]: Interleukin-8 (IL8), CXCL8 (gene 3576)
The assay can be described thus: BSK_3C_IL8: BioMAP Diversity Plus: 3C Assay for Interleukin-8 (IL8) Biomarker Activity (AID 2283020). As to conditions: primary human endothelial cells (HUVEC); actives raise or lower the signal. The gist of the method: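 Endothelial primary cells of human umbilical vein origin are dosed with chemical; after 24 h the IL-8 biomarker is measured by ELISA, and concentration–response is fitted in both directions versus DMSO.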

Read-out in assay [7]: Monokine induced gamma interferon (MIG), CXCL9 (gene 4283)
The assay can be described thus: BSK_3C_MIG: BioMAP Diversity Plus: 3C Assay for Monokine induced gamma interferon (MIG) Biomarker Activity (AID 2283021). As to conditions: primary human endothelial cells (HUVEC); actives raise or lower the signal. The gist of the method:
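Endothelial primary cells (human umbilical vein) are dosed with test chemical in the 3C system. MIG levels are measured by ELISA at 24 h and fitted in both directions relative to DMSO.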

Assay [8] addresses human Vitamin D Receptor (VDR), VDR (gene 7421) (UniProt P11473). The assay can be described thus: ATG_VDR_TRANS: Attagene TRANS-FACTORIAL HepG2 Assay for human Vitamin D Receptor (VDR) (AID 2283022; active = hit-call score of the fitted dose curve at least 0.9, where 1 is the maximum). The gist of the method: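 HepG2 cells were transiently transfected with multiple GAL4-UAS reporter units, so signal reflects exogenous chimeric receptor-Gal4 activity. After 24 h compound exposure, reporter mRNA was measured by RT-PCR, fluorescent labelling and capillary electrophoresis, fitted for gain of signal versus DMSO.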

Read-out in assay [9]: Matrix Metallopeptidase 1 (MMP1), MMP1 (gene 4312)
As to the kind of experiment: BSK_BE3C_MMP1: BioMAP Diversity Plus: BE3C Assay for Matrix Metallopeptidase 1 (MMP1) Biomarker Activity (AID 2283024). To be noted: primary human bronchial epithelial cells; actives raise or lower the signal. The gist of the method:
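MMP1 signal, measured by ELISA after a 24 h chemical exposure of human primary bronchial epithelial cells, is analysed with bidirectional fitting using DMSO as negative control.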

The nature of assay [10]: BSK_3C_Vis: BioMAP Diversity Plus: 3C Assay for Morphology Visualization (AID 2283025).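 Also: fitted both ways so gain or loss versus DMSO counts.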 To be noted: primary human endothelial cells (HUVEC). The gist of the method: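 Morphology read by light microscopy serves as a background control for the multiplexed 3C assay in human umbilical vein endothelial cells, taken 24 h after dosing, with DMSO as the negative control and bidirectional curve fitting.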

Read-out in assay [11]: Pselectin, SELP (gene 6403)
As to the kind of experiment: BSK_4H_Pselectin: BioMAP Diversity Plus: 4H Assay for Pselectin Biomarker Activity (AID 2283026). As to conditions: primary human endothelial cells (HUVEC); actives raise or lower the signal. The gist of the method:
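Endothelial primary cells (human umbilical vein) are dosed, incubated 24 h, and assayed for surface P-selectin by ELISA; responses in either direction are fitted relative to the DMSO negative control.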

A short description of assay [12]: BSK_4H_SRB: Viability Assessment in the BioMAP Diversity Plus: 4H Assay (AID 2283027).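 Also: cells exposed to compound for 24 h before staining.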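 As to AC50: curves fitted both ways versus DMSO so AC50 may be loss or gain.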 To be noted: primary human endothelial cells (HUVEC). The gist of the method:
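Cytotoxicity readout: sulforhodamine B (0.1%) staining of total protein after 10% TCA fixation, measured at 560 nm in human umbilical vein endothelium at 24 h. DMSO set the baseline; fitting was bidirectional.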

Assay [13] is described as follows: BSK_BE3C_SRB: Viability Assessment in the BioMAP Diversity Plus: BE3C Assay (AID 2283028). As to conditions: primary human bronchial epithelial cells. The gist of the method:
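Human primary bronchial epithelial cells were exposed to test chemicals for 24 h. Total protein in parallel cultures was then measured by staining with 0.1% sulforhodamine B after 10% TCA fixation, with absorbance read at 560 nm. Activity was fitted bidirectionally against DMSO.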

Read-out in assay [14]: Thrombomodulin, THBD (gene 7056)
As to the kind of experiment: BSK_3C_Thrombomodulin: BioMAP Diversity Plus: 3C Assay for Thrombomodulin Biomarker Activity (AID 2283029). As to conditions: primary human endothelial cells (HUVEC); actives raise or lower the signal. The gist of the method: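 Endothelial cells from umbilical vein are dosed with test chemical and incubated 24 h. Thrombomodulin is then quantified by ELISA, with DMSO serving as negative control and activity baseline.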

Read-out in assay [15]: Urokinase-type plasminogen activator receptor (uPAR), PLAUR (gene 5329)
The assay can be described thus: BSK_4H_uPAR: BioMAP Diversity Plus: 4H Assay for Urokinase-type plasminogen activator receptor (uPAR) Biomarker Activity (AID 2283030). As to conditions: primary human endothelial cells (HUVEC); actives raise or lower the signal. The gist of the method:
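Primary human umbilical vein endothelial cells were exposed to chemical for 24 h before cell-surface uPAR was quantified by ELISA. Activity was fitted bidirectionally against the DMSO negative control baseline.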

Assay [16] concerns the target human Retinoid X Receptor beta (RXRb), RXRB (gene 6257) (UniProt P28702). The assay can be described thus: ATG_RXRb_TRANS: Attagene TRANS-FACTORIAL HepG2 Assay for human Retinoid X Receptor beta (RXRb) (AID 2283013; active = hit-call score of the fitted dose curve at least 0.9, where 1 is the maximum). The gist of the method:
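Chimeric receptor-Gal4 activity was assessed in transiently transfected human HepG2 cells after 24 h exposure. Transcripts from GAL4-UAS reporters were quantified by fluorescent RT-PCR and capillary electrophoresis, with DMSO as negative control and baseline.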

Assay [17] can be described thus: BSK_3C_SRB: Viability Assessment in the BioMAP Diversity Plus: 3C Assay (AID 2283023).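 Also: fitted both ways against DMSO so a hit may be signal rise or drop.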 To be noted: primary human endothelial cells (HUVEC). The gist of the method: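 Primary human umbilical vein endothelial cells in the 3C system were read 24 h after compound dosing. Total protein was stained with 0.1% sulforhodamine B after 10% TCA fixation and read at 560 nm, with bidirectional fitting against DMSO as baseline.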

Sequence of E-selectin (Homo sapiens) (P16581 whole entry, looked up): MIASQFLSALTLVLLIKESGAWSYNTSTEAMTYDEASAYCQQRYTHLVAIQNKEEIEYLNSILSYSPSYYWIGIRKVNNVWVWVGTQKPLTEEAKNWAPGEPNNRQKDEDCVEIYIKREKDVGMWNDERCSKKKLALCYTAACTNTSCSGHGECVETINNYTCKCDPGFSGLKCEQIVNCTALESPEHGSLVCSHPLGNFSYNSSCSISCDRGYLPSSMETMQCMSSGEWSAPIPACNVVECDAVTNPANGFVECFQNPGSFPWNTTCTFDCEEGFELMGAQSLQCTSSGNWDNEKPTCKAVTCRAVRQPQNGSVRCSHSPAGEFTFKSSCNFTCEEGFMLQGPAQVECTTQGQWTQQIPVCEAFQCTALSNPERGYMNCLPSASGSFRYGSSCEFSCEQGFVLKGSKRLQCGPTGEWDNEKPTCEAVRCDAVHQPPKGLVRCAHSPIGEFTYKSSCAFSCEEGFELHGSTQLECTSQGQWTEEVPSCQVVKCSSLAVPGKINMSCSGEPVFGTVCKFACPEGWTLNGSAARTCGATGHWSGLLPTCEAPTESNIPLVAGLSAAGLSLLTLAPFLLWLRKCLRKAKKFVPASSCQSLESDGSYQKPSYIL
Sequence of human Retinoid X Receptor beta (RXRb), RXRB (gene 6257) (P28702 whole entry, looked up, the tested form may be a part): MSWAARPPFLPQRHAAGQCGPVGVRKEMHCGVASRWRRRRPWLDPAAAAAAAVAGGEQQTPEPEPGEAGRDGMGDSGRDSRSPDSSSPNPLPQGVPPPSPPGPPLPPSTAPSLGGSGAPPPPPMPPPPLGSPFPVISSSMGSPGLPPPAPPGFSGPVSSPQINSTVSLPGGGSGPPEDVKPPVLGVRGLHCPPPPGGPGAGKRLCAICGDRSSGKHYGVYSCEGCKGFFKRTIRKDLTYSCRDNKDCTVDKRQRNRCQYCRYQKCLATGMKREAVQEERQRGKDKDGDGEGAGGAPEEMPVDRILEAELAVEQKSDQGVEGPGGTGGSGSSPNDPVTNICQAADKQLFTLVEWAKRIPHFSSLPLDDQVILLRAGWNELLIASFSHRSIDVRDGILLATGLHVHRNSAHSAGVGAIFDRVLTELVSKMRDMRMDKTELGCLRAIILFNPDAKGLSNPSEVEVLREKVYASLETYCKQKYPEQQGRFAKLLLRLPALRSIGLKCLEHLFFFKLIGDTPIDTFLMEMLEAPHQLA
Sequence of human Vitamin D Receptor (VDR), VDR (gene 7421) (P11473 whole entry, looked up, the tested form may be a part): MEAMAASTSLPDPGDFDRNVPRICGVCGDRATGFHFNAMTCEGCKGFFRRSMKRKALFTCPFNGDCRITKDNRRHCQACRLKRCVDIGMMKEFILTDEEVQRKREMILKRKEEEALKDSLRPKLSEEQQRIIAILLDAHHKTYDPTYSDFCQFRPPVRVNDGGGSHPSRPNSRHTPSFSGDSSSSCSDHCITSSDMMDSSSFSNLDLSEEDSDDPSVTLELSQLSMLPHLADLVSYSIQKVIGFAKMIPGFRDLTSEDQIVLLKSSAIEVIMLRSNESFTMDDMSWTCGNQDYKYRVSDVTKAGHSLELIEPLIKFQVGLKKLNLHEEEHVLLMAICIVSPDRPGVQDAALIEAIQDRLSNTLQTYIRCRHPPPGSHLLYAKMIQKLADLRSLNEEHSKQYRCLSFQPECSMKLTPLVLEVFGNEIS

For orientation: AC50 means the concentration at which the activity in the assay is half-maximal. Consider `COc1ccc2c(c1)c(CC(=O)O)c(C)n2C(=O)c1ccc(Cl)cc1`, for which the outcome in assay [1], in assay [2], in assay [3], in assay [4], in assay [5] and in [6] was inactive. The result in assay [7], in assay [8], in assay [10], in assay [11], in [12] and in assay [13] was inactive. In addition, the outcome in assay [14] and in assay [15] was inactive. In addition, the AC50 in assay [9] was 7.79 µM (active).
Regarding `CC(C)(C)c1cc(O)c(C(C)(C)C)cc1O`, the AC50 was 59.4 µM (active) in assay [16]; 2.88 µM (active) in assay [4]; 9 µM (active) in [5]; 61.2 µM (active) in [8]; 9.8 µM (active) in [10]; 5.24 µM (active) in assay [11]. For the same molecule, the AC50 in assay [12] is 3.45 µM (active); in assay [15] it was 4.17 µM (active). Besides, the outcome in [1], in [2], in assay [3], in assay [6], in [17] and in assay [9] was inactive. In addition, the outcome in assay [13] and in [14] was inactive.
For `CCc1c(C(=O)NN2CCCCC2)nn(-c2ccc(Cl)cc2Cl)c1-c1ccc(Br)cc1`, the result in [1], in [2], in assay [7], in [8], in [9] and in assay [14] was inactive. The concentration at half-maximal activity (AC50) was 7.54 µM (active) in [3]; 5.41 µM (active) in assay [4]; 10.4 µM (active) in assay [5]; 7.69 µM (active) in assay [6]; 9.03 µM (active) in assay [17]; 13.2 µM (active) in assay [10]. Also, the AC50 in assay [11] was 2.66 µM (active); in assay [12] it was 6.66 µM (active); in assay [15], 6.58 µM (active).
Turning to `COC(=O)c1ccc(O)cc1`, the AC50 in [16] was 55.3 µM (active). For the same molecule, the outcome in [1], in assay [2], in [3], in [4], in assay [5] and in assay [6] was inactive. In addition, the call in [8], in assay [17], in [9], in [10], in assay [11] and in [12] was inactive. The outcome in [14] and in [15] was inactive.
For `CCCc1cc(=O)[nH]c(=S)[nH]1`, the outcome in assay [16], in [1], in assay [2], in assay [3], in assay [4] and in assay [5] was inactive. Also, the result in assay [6], in assay [9], in assay [10], in assay [11], in assay [12] and in assay [14] was inactive. Besides, the result in assay [15] was inactive.
